# Measurements: the supplement of paper PMC12350171
# Structures can show the parent of a compound that is named as a salt. A number with no mark means an inactive call.
# How the values were obtained:
# Conditions in all cases: 20 µM
# [1] = test system: Salmonella enterica typhimurium; test: growth AUC normalised to DMSO control (fraction of control); higher = less growth inhibition, active = hit call of the paper
# In short: (§1)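 Pathogens were passaged twice under anaerobic conditions, then inoculated into pre-reduced mGAM plates at a starting OD578 of 0.01, with compound at 20 μM and 1% DMSO, and sealed with breathable membranes. For Haemophilus parainfluenzae, the medium was supplemented with hemin and NAD. OD578 was read every hour for 24 h in three biological replicates. Growth-curve AUC was calculated by the trapezoidal rule up to the exponential-to-stationary transition and normalised to DMSO controls on the same plate.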
# Shigella flexneri = test: as above
# In short: as §1
# Vibrio cholerae = test: as above
# In short: as §1
# [2] = test system: Yersinia pseudotuberculosis; test: as above
# In short: as §1
# P. vulgatus RND KO = test: growth AUC normalised to DMSO control (median) (fraction of control); higher = less growth inhibition, active = hit call of the paper
# In short: (§2)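 After two overnight anaerobic passages, strains were inoculated at OD578 0.01 into mGAM in 96-well plates containing approved-drug library compounds at 20 μM and 1% DMSO. Growth was followed by reading OD578 hourly for 24 h within an anaerobic incubator. Area under the curve, taken by the trapezoidal rule up to the start of stationary phase, was normalised to same-plate vehicle wells, and the median of three biological replicates is listed.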
# P. vulgatus WT = test: as above
# In short: as §2
# [3] = test system: S. enterica typhimurium WT; test: as above
# In short: as §2
# [4] = test system: S. enterica typhimurium tolC KO; test: as above
# In short: as §2
# 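Throughout, for growth AUC normalised to DMSO control (median): active when median AUC fell below 0.1.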
Compound,growth AUC normalised to DMSO control [1],growth AUC normalised to DMSO control (Shigella flexneri),growth AUC normalised to DMSO control (Vibrio cholerae),growth AUC normalised to DMSO control [2],growth AUC normalised to DMSO control (P. vulgatus RND KO),growth AUC normalised to DMSO control (P. vulgatus WT),growth AUC normalised to DMSO control [3],growth AUC normalised to DMSO control [4]
CN(C)C/C=C(/c1ccc(Br)cc1)c1cccnc1 [Zimelidine dihydrochloride monohydrate],0.996,0.999,1,1.03,1.04,1.04,1.02,0.983
CC1(C)S[C@@H]2[C@H](NC(=O)[C@H](C(=O)O)c3ccsc3)C(=O)N2[C@H]1C(=O)O [Ticarcillin sodium],0.00595 (active),0.178 (active),0.116 (active),0.0593 (active),0.00834 (active),0.0131 (active),0.00844 (active),0.0028 (active)
COc1ccc2[nH]c([S+]([O-])Cc3ncc(C)c(OC)c3C)nc2c1 (stereo not drawn) [Omeprazole],0.958,0.998,1.05,1,1.02,1.03,1,0.952
CN(C)CC/C=C1/c2ccccc2COc2ccc(CC(=O)O)cc21 [Olopatadine hydrochloride],1.02,0.963,1.03,1.02,0.99,0.984,0.992,0.992
CC(C)(C(=O)O)c1ccc(C(O)CCCN2CCC(C(O)(c3ccccc3)c3ccccc3)CC2)cc1 (stereo not drawn) [Fexofenadine hydrochloride],1.02,1.02,1.04,0.99,1.01,1.01,1.01,1
Nc1ncnc2c1ncn2C1OC(COP(=O)(O)O)C(O)C1O (stereo not drawn) [Adenosine 5'-monophosphate monohydrate],0.999,0.986,0.981,1,0.977,0.984,0.992,0.995
Cc1cccc(N(C)C(=S)Oc2ccc3ccccc3c2)c1 [Tolnaftate],0.953,1.02,0.991,0.986,1,1.04,1,0.981
O=C(O)CCNC(=O)c1ccc(/N=N/c2ccc(O)c(C(=O)O)c2)cc1 [Balsalazide disodium salt],1.03,1.03,1.05,1,1.02,1.08,0.996,1.02
C/C=C(/C(=C/C)c1ccc(O)cc1)c1ccc(O)cc1 [Dienestrol],1,1.04,0.969,1.02,0.015 (active),0.264,1,0.857
Cc1cnc(NC(=O)C2=C(O)c3ccccc3S(=O)(=O)N2C)s1 [Meloxicam],1.01,0.953,0.837 (active),1,0.982,0.991,0.994,0.947
CC(c1cc2ccccc2s1)N(O)C(N)=O (stereo not drawn) [Zileuton],0.987,0.986,1,0.931,1.01,0.985,1,0.993
CS(=O)(=O)OCCCCOS(C)(=O)=O [Busulfan],1.01,1.04,1.07,1.03,1.02,0.994,1.01,1.01
CCn1nc(C(=O)O)c(=O)c2cc3c(cc21)OCO3 [Cinoxacin],0.0189 (active),0.0786 (active),0.0544 (active),0.0459 (active),1,1.01,0.0574 (active),0.0349 (active)
O=S(=O)(O)CCS [Coenzyme M],1,1.02,1.01,0.997,1.01,1.01,1.01,1
COc1ccc2c(c1)N(C[C@H](C)CN(C)C)c1ccccc1S2 [Methotrimeprazine maleate salt],1.01,1.03,1,0.99,1.04,1.02,0.995,0.954
OC(c1cc(C(F)(F)F)nc2c(C(F)(F)F)cccc12)C1CCCCN1 (stereo not drawn) [Mefloquine hydrochloride],0.997,0.975,1,0.99,0.719,0.777,0.998,0.948
